Assay results reported in PubChem BioAssay (EPA / NIEHS).
Records with an inconclusive call do not appear. Calls of active or inactive are those of the source. Rule for the calls, unless noted: active = hit-call score of the fitted dose curve at least 0.9, where 1 is the maximum; inactive = score below 0.9.

Columns and labels:
[1] = target: Estrogen-related receptor gamma (Homo sapiens) (UniProt P62508); assay: ATG_ERRg_TRANS: Attagene TRANS-FACTORIAL HepG2 Assay for human Estrogen-Related Receptor gamma (ERRg) (AID 2282977; active = hit-call score of the fitted dose curve at least 0.9, where 1 is the maximum;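 note: hits increase reporter signal over DMSO so potencies reflect activators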); details: HepG2 Attagene TRANS reporter, ERRg transactivation
Estrogen-related receptor gamma (Homo sapiens), sequence (P62508 whole entry, looked up, the tested form may be a part): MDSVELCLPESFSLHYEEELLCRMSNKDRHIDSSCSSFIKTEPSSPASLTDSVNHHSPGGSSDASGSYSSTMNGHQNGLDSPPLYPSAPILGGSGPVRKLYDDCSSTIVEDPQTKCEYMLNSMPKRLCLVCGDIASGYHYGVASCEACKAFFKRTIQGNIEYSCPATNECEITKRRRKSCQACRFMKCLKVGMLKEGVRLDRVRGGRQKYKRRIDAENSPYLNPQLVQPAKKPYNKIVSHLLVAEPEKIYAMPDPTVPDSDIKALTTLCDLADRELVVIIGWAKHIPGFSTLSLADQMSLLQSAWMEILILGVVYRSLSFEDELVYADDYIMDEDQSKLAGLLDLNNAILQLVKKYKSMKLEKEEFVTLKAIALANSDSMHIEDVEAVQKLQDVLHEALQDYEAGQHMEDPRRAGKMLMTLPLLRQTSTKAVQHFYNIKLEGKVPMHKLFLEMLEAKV
How it was run: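 HepG2 cells transiently transfected with multiplexed GAL4-UAS reporter units and chimeric NR-Gal4 constructs were exposed to test chemicals for 24 h. Reporter mRNA was measured by RT-PCR, 6-FAM primer extension, HpaI digestion and capillary electrophoresis; gain-of-signal versus DMSO.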

[2] = target: Oxysterols receptor LXR-alpha (Homo sapiens) (UniProt Q13133); assay: ATG_LXRa_TRANS: Attagene TRANS-FACTORIAL HepG2 Assay for human Liver X Receptor alpha (LXRa) (AID 2282980; active = hit-call score of the fitted dose curve at least 0.9, where 1 is the maximum); details: HepG2 Attagene TRANS reporter, LXRa transactivation
Oxysterols receptor LXR-alpha (Homo sapiens), sequence (Q13133 whole entry, looked up, the tested form may be a part): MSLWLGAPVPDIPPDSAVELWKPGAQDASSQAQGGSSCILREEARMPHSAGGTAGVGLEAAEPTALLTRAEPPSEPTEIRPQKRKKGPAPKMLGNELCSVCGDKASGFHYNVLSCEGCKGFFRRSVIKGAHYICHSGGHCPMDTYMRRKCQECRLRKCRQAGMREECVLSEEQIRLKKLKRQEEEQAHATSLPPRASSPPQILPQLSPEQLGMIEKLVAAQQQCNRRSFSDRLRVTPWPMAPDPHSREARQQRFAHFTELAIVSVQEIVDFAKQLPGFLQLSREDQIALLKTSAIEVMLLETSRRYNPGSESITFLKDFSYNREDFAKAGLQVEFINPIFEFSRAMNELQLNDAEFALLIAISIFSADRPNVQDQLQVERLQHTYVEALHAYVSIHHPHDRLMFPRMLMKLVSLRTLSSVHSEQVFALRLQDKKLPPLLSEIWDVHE
How it was run: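 Read-out: reporter transcript levels by RT-PCR plus capillary electrophoresis, fluorescence intensity. Transiently transfected HepG2, exogenous NR-GAL4 chimera, GAL4-UAS reporters; 24 h compound exposure. Activity = increase over DMSO negative control.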

[3] = target: Oxysterols receptor LXR-beta (Homo sapiens) (UniProt P55055); assay: ATG_LXRb_TRANS: Attagene TRANS-FACTORIAL HepG2 Assay for human Liver X Receptor beta (LXRb) (AID 2282981; active = hit-call score of the fitted dose curve at least 0.9, where 1 is the maximum); details: HepG2 Attagene TRANS GAL4-LXRb reporter, mRNA
Oxysterols receptor LXR-beta (Homo sapiens), sequence (P55055 whole entry, looked up, the tested form may be a part): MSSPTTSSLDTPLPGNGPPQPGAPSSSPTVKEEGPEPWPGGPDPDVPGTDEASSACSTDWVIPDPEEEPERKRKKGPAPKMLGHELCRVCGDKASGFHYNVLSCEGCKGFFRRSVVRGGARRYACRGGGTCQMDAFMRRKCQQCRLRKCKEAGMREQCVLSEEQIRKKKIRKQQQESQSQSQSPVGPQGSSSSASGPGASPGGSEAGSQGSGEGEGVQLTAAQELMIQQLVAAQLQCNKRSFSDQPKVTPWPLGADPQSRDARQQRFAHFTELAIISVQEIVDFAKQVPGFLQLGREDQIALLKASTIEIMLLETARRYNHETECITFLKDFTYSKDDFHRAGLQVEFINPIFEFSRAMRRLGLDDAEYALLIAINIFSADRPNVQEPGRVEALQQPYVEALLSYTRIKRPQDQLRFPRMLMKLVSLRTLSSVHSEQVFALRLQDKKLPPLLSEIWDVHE
How it was run: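 Gain-of-signal mRNA reporter endpoint, DMSO as negative control. Transiently transfected HepG2 cells carrying the NR-Gal4 chimera and GAL4-UAS reporter units were treated 24 h; transcripts quantified by RT-PCR and capillary electrophoresis fluorescence.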

[4] = target: Hepatocyte nuclear factor 4-alpha (Homo sapiens) (UniProt P41235); assay: ATG_HNF4a_TRANS: Attagene TRANS-FACTORIAL HepG2 Assay for human Hepatocyte Nuclear Factor 4 alpha (HNF4a) (AID 2282982; active = hit-call score of the fitted dose curve at least 0.9, where 1 is the maximum); details: HepG2 HNF4a transactivation reporter, mRNA readout
Hepatocyte nuclear factor 4-alpha (Homo sapiens), sequence (P41235 whole entry, looked up, the tested form may be a part): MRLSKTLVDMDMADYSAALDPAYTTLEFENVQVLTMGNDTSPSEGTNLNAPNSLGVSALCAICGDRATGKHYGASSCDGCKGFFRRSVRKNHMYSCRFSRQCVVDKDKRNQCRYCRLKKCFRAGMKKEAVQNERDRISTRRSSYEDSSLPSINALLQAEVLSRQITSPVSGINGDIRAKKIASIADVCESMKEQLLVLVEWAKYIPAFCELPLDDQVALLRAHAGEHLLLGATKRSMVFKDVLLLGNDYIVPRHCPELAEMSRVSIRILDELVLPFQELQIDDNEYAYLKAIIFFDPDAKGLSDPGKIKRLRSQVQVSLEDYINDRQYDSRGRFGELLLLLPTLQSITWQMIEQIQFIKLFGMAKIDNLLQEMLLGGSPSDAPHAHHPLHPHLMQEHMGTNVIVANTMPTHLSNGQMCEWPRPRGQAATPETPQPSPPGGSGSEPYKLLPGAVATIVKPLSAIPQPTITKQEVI
How it was run: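 Gain-of-signal mRNA induction, relative to DMSO vehicle, was read after 24 h compound treatment of HepG2 cells bearing transfected GAL4-UAS reporters. Detection used RT-PCR, 6-FAM primer extension and capillary electrophoresis.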

[5] = ATG_M_06_TRANS: Attagene TRANS-FACTORIAL HepG2 Assay for M06 Transcription Factor (Internal Marker) (AID 2282983; active = hit-call score of the fitted dose curve at least 0.9, where 1 is the maximum); details: HepG2 Attagene TRANS M06 internal marker reporter
How it was run: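 After a 24 h chemical treatment of transfected HepG2, RNA underwent DNase I treatment, reverse transcription and reporter-specific PCR; labelled, HpaI-digested products were sized by capillary electrophoresis. Signal increase relative to DMSO defined activity.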

[6] = target: Transcriptional activator Myb (Homo sapiens) (UniProt P10242); assay: ATG_Myb_CIS: Attagene CIS-FACTORIAL HepG2 Assay for human Myeloblastosis (Myb) Proto-Oncogene Transcription Factor (AID 2282986); details: HepG2 Attagene CIS-FACTORIAL Myb reporter transcription; actives raise or lower the signal
Transcriptional activator Myb (Homo sapiens), sequence (P10242 whole entry, looked up): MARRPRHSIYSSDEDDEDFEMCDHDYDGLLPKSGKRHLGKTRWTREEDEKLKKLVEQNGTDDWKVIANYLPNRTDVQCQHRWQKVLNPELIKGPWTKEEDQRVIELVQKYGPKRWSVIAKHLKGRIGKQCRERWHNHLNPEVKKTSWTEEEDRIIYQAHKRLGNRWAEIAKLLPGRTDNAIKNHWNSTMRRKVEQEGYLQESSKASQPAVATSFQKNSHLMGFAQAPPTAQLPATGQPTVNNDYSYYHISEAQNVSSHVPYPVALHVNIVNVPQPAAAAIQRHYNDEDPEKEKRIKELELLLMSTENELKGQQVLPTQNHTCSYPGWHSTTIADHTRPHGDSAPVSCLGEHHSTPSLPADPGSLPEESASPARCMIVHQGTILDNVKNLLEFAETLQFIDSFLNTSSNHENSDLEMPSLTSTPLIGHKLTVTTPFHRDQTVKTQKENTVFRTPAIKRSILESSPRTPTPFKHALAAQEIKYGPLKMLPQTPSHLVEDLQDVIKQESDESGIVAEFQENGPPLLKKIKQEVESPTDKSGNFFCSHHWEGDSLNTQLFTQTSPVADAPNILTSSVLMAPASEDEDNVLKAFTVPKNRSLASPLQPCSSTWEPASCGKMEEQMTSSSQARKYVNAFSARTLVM
How it was run: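 Using HepG2 liver cells bearing transiently transfected cis-promoter reporter constructs, the assay measures induction or loss of reporter mRNA after 24 hours of dosing. Detection used fluorescently labeled RT-PCR products separated by capillary electrophoresis.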

[7] = target: Nuclear respiratory factor 1 (Homo sapiens) (UniProt Q16656); assay: ATG_NRF1_CIS: Attagene CIS-FACTORIAL HepG2 Assay for human Nuclear Respiratory Factor 1 (NRF1) Orphan Gene (AID 2282987); details: HepG2 NRF1 cis-element reporter, Attagene multiplex; actives raise or lower the signal
Nuclear respiratory factor 1 (Homo sapiens), sequence (Q16656 whole entry, looked up): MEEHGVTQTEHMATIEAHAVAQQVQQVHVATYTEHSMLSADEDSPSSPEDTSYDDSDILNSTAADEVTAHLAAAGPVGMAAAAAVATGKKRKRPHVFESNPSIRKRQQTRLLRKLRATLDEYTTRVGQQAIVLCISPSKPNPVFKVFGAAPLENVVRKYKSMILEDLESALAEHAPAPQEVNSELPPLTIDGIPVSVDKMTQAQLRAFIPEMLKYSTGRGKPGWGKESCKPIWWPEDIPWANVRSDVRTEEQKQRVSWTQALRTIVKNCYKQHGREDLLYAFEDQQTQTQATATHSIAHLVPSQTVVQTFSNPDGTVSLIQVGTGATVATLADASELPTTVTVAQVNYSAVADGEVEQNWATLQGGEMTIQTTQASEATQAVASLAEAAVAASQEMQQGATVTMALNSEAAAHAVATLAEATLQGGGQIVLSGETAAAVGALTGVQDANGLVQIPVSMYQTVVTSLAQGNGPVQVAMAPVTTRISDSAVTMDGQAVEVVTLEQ
How it was run: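 Reporter mRNA induction or loss in HepG2 cells after 24 h dosing; cis-regulated reporter constructs report endogenous transcription-factor activity. Quantified by RT-PCR/capillary electrophoresis fluorescence, DMSO-referenced.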

[8] = ATG_NFI_CIS: Attagene CIS-FACTORIAL HepG2 Assay for human Nuclear Factor I (NFI) (AID 2282989); details: HepG2 cis-regulatory reporter, NFI response element transcription; actives raise or lower the signal
How it was run: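 Multiplexed cis-reporter system in human HepG2 cells reports native TF activity as reporter mRNA induction 24 h post-dose. Fragments labelled with 6-FAM, HpaI-digested and resolved by capillary electrophoresis; activity fitted both directions versus DMSO.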

[9] = target: Myc proto-oncogene protein (Homo sapiens) (UniProt P01106); assay: ATG_Myc_CIS: Attagene CIS-FACTORIAL HepG2 Assay for human Myelocytomatosis (Myc) Proto-Oncogene Transcription Factor (AID 2282990); details: HepG2, Attagene cis-reporter transcription factor activity; actives raise or lower the signal
Myc proto-oncogene protein (Homo sapiens), sequence (P01106 whole entry, looked up): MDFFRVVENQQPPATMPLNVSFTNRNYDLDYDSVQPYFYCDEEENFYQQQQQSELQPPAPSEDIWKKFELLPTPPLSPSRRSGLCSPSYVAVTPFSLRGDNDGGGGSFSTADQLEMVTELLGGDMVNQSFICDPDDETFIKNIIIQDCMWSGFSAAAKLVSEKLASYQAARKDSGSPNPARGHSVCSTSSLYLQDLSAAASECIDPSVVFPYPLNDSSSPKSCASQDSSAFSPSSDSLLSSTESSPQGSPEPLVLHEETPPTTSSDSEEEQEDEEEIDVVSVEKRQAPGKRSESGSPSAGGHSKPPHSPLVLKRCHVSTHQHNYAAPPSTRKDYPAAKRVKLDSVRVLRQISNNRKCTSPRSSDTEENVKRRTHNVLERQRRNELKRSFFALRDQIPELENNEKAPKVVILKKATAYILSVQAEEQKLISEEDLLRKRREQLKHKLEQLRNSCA
How it was run: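 Transiently transfected HepG2 cells bearing cis-promoter reporter units for endogenous transcription factors; 24 h exposure. Reporter mRNA measured by RT-PCR, 6-FAM primer extension, HpaI cut and capillary electrophoresis; bidirectional fit relative to DMSO.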

[10] = ATG_NF_kB_CIS: Attagene CIS-FACTORIAL HepG2 Assay for human Nuclear Factor Kappa B (NF-kB) (AID 2282991); details: HepG2 Attagene cis-factorial NF-kB reporter mRNA; actives raise or lower the signal
How it was run: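 DMSO served as negative control and baseline for bidirectional curve fitting. Transiently transfected HepG2 cells were dosed for 24 h, then reporter transcripts were measured by RT-PCR with capillary electrophoresis detection.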

[11] = ATG_NRF2_ARE_CIS: Attagene CIS-FACTORIAL HepG2 Assay for human Nuclear Factor Erythroid 2 Related Factor 2 (NFR2) response to Antioxidant Response Elements (ARE) (AID 2282992); details: HepG2 Attagene ARE/NRF2 reporter, transcription factor activity; actives raise or lower the signal;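 for AC50: reporter mRNA level measured by RT-PCR and capillary electrophoresis fluorescence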
How it was run: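 HepG2 cells transiently transfected with multiplexed cis-regulated reporter transcription units measure endogenous transcription factor activity. Reporter mRNA at 24 h is quantified by RT-PCR, fluorescent labelling and capillary electrophoresis, with bidirectional fitting relative to DMSO.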

[12] = ATG_Oct_MLP_CIS: Attagene CIS-FACTORIAL HepG2 Assay for human Octamer-Binding Transcription Factor (Oct) (AID 2282993); details: HepG2 Attagene cis-factorial Oct reporter, mRNA; actives raise or lower the signal
How it was run: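 After 24 h compound exposure, transfected HepG2 cells were lysed for total RNA; reporter-specific cDNA was PCR-amplified, fluorescently labelled and sized by capillary electrophoresis. Bidirectional curve fitting used DMSO as baseline.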

[13] = BSK_3C_TissueFactor: BioMAP Diversity Plus: 3C Assay for Tissue Factor Biomarker Activity (AID 2282997); details: BioMAP 3C HUVEC, tissue factor biomarker readout; actives raise or lower the signal
How it was run: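 Human vascular primary cells (umbilical vein endothelium) received test chemical; Tissue Factor was determined by ELISA at 24 h, and both gain and loss of signal versus DMSO were fitted.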

[14] = BSK_3C_uPAR: BioMAP Diversity Plus: 3C Assay for Urokinase-type plasminogen activator receptor (uPAR) Biomarker Activity (AID 2282998); details: BioMAP 3C HUVEC, uPAR biomarker ELISA; actives raise or lower the signal
How it was run: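 Values derive from bidirectional curve fitting relative to DMSO, which served as baseline of activity. uPAR was measured by ELISA in human umbilical vein endothelial primary cultures 24 h after compound addition.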

[15] = target: Cellular tumor antigen p53 (Homo sapiens) (UniProt P04637); assay: ATG_p53_CIS: Attagene CIS-FACTORIAL HepG2 Assay for human p53 Transcription Factor (AID 2282994); details: HepG2 p53 cis-element reporter, Attagene mRNA; actives raise or lower the signal
Cellular tumor antigen p53 (Homo sapiens), sequence (P04637 whole entry, looked up): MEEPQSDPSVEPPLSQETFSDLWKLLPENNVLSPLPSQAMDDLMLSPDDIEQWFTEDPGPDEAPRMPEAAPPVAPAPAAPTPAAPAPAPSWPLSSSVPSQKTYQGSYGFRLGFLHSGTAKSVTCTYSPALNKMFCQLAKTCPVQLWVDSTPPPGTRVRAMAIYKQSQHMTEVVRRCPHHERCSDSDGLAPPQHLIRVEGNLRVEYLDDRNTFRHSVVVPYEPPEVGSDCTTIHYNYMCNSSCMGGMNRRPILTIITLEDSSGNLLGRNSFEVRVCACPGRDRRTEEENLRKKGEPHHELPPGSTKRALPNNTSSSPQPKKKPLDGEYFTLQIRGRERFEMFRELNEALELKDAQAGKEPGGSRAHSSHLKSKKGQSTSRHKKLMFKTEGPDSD
How it was run: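 HepG2 cells transiently transfected with multiplexed cis-regulated reporter transcription units read endogenous TF activity. After 24 h compound exposure, reporter mRNA was quantified by RT-PCR, fluorescent labelling, HpaI digestion and capillary electrophoresis; bidirectional fits versus DMSO baseline.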

[16] = target: Bile acid receptor (Homo sapiens) (UniProt Q96RI1); assay: ATG_FXR_TRANS: Attagene TRANS-FACTORIAL HepG2 Assay for Farnesoid X Receptor (FXR) (AID 2282979; active = hit-call score of the fitted dose curve at least 0.9, where 1 is the maximum;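 note: hits raise reporter mRNA above DMSO so AC50 marks FXR activation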); details: HepG2 Attagene TRANS FXR-GAL4 reporter transcription
Bile acid receptor (Homo sapiens), sequence (Q96RI1 whole entry, looked up, the tested form may be a part): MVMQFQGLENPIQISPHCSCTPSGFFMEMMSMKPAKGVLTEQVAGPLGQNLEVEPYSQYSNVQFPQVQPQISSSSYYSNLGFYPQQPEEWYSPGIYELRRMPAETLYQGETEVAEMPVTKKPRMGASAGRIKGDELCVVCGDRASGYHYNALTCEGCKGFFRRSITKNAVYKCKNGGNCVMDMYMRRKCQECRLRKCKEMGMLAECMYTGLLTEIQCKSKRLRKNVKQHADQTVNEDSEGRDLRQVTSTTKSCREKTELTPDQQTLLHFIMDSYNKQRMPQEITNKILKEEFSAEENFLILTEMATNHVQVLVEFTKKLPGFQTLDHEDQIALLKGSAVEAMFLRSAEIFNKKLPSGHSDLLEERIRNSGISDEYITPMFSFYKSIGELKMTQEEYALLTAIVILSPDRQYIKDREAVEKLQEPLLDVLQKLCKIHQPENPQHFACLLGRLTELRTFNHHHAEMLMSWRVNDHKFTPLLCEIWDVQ
How it was run: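 Read-out: fluorescent reporter transcripts quantified by capillary electrophoresis after RT-PCR of total RNA. Source cells were HepG2 transiently carrying chimeric NR-GAL4 plus GAL4-UAS reporter units, dosed 24 h. Activity fitted upward relative to DMSO baseline.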

[17] = ATG_M_32_TRANS: Attagene TRANS-FACTORIAL HepG2 Assay for M32 Transcription Factor (Internal Marker) (AID 2282984; active = hit-call score of the fitted dose curve at least 0.9, where 1 is the maximum;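 note: transcript level of a background control reporter unit measured by RT-PCR and capillary electrophoresis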); details: HepG2 Attagene TRANS M32 internal marker reporter
How it was run: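 Capillary electrophoresis of 6-FAM-labelled reporter fragments gives the signal; data fitted for gain over DMSO negative control. Source: HepG2 cells bearing transient multiple reporter transcription units, 24 h exposure.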

[18] = target: Nuclear receptor subfamily 4 group A member 2 (Homo sapiens) (UniProt P43354); assay: ATG_NURR1_TRANS: Attagene TRANS-FACTORIAL HepG2 Assay for human Nuclear Receptor Related Protein 1 (NURR1) (AID 2282985; active = hit-call score of the fitted dose curve at least 0.9, where 1 is the maximum); details: HepG2 Attagene TRANS reporter, mRNA readout
Nuclear receptor subfamily 4 group A member 2 (Homo sapiens), sequence (P43354 whole entry, looked up): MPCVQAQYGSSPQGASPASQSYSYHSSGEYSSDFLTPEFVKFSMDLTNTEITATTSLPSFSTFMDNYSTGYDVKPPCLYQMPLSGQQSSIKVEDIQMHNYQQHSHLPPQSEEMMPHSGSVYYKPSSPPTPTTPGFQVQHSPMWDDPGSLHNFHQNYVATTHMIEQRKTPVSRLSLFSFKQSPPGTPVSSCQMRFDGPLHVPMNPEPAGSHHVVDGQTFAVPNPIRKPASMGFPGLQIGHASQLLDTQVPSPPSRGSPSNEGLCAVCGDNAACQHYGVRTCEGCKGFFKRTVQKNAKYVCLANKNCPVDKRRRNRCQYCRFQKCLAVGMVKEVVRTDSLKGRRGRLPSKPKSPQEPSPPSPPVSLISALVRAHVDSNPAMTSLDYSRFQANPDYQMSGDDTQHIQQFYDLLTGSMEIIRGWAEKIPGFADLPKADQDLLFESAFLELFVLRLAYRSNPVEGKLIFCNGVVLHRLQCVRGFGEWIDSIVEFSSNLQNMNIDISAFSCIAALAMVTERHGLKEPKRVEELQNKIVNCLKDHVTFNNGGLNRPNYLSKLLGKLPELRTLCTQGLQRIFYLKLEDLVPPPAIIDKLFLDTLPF
How it was run: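 HepG2 / transient MRTU transfection / 24 h compound exposure / RT-PCR + CE fluorescence of reporter mRNA / gain-of-signal vs DMSO.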

[19] = ATG_GAL4_TRANS: Attagene TRANS-FACTORIAL HepG2 Assay for GAL4 (Internal Marker) (AID 2282976; active = hit-call score of the fitted dose curve at least 0.9, where 1 is the maximum); details: HepG2 Attagene TRANS GAL4 internal marker reporter
How it was run: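 RT-PCR/capillary electrophoresis readout of reporter mRNA. HepG2, transient MRTU transfection (GAL4-UAS reporters), 24 h compound exposure. Background-control endpoint, positive direction vs DMSO baseline.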

[20] = target: Glucocorticoid receptor (Homo sapiens) (UniProt P04150); assay: ATG_GR_TRANS: Attagene TRANS-FACTORIAL HepG2 Assay for human Glucocorticoid Receptor (GR) (AID 2282978; active = hit-call score of the fitted dose curve at least 0.9, where 1 is the maximum;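 note: activators score as hits since higher reporter transcript over DMSO is fitted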); details: HepG2 Attagene TRANS GR reporter, mRNA transcription
How it was run: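 Transiently transfected HepG2 cells express chimeric NR-GAL4 proteins acting on GAL4-UAS reporter units. Compounds are applied for 24 h. mRNA induction over DMSO is measured by capillary electrophoresis.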

Measured: AC50

C=C(C)[C@H]1Cc2c(ccc3c2O[C@@H]2COc4cc(OC)c(OC)cc4[C@@H]2C3=O)O1
inactive: [1] | [2] | [3] | [4] | [5] | [6] | [7] | [8] | [9]
active: [10] 0.063 µM | [11] 0.00527 µM | [12] 0.0306 µM | [13] 8.69 µM | [14] 7.25 µM

Cc1nn(-c2cc(NS(C)(=O)=O)c(Cl)cc2Cl)c(=O)n1C(F)F
inactive: [1] | [2] | [3] | [4] | [7] | [8] | [9] | [11] | [12] | [15] | [13] | [14]

C#CCC1=C(C)C(OC(=O)C2C(C=C(C)C)C2(C)C)CC1=O (stereo unspecified)
inactive: [1] | [16] | [3] | [4] | [5] | [17] | [18] | [7] | [13] | [14]
active: [6] 93.4 µM | [8] 80 µM | [9] 68.1 µM | [11] 13.2 µM | [12] 44.5 µM | [15] 80.1 µM

Cc1ccn2nc(S(=O)(=O)Nc3c(F)cccc3F)nc2n1
inactive: [1] | [16] | [3] | [5] | [17] | [6] | [7] | [8] | [9] | [11] | [12] | [13] | [14]

CCCOCC(=Nc1ccc(Cl)cc1C(F)(F)F)n1ccnc1
inactive: [19] | [16] | [3] | [4] | [5] | [17] | [7] | [8] | [9] | [10] | [12] | [15]
active: [11] 7 µM | [13] 28.8 µM | [14] 31.7 µM

CCCCN(CC)c1c([N+](=O)[O-])cc(C(F)(F)F)cc1[N+](=O)[O-]
inactive: [1] | [20] | [2] | [5] | [17] | [18] | [7] | [8] | [9] | [10] | [15] | [13] | [14]
active: [11] 6.46 µM | [12] 12.7 µM

CC1=NNC(=O)N(/N=C/c2cccnc2)C1
inactive: [1] | [2] | [3] | [4] | [5] | [17] | [18] | [7] | [8] | [9] | [10] | [11] | [12] | [15] | [13] | [14]

CCC(=O)Nc1ccc(Cl)c(Cl)c1
inactive: [19] | [2] | [3] | [4] | [5] | [17] | [18] | [7] | [9] | [12] | [15] | [13] | [14]
active: [8] 10.5 µM | [11] 30.7 µM
